# Laboratory results published in PubChem BioAssay.
# Several values for one entry are separate records, joined by “and”; a condition that tells them apart may be missing. Identical values can stand only once. Inconclusive results are not listed. Activity calls are given as the source filed them. Unless noted, no rule for the calls is given here.
# Assays:
# [1] = test system: Aerobactin synthetase IucA (Klebsiella pneumoniae); test: IucA aerobactin synthetase inhibitors, biochemical, Tocris library, absorbance (AID 1345561); conditions: purified IucA enzyme assay, absorbance (OD) read-out; stronger effect = lower value;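 tested at 8 µM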;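 also: 100% = enzyme without compound and 0% = no enzyme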
# [2] = sensitizers of A549 cells to miR-34 induction, primary screen, imaging, A549 dox-inducible miR-34, nuclei and caspase counts (AID 1347080;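 active = compounds whose cell count with miR-34 switched on is under 0.7 times the count with it off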); conditions: A549 miR-34 inducible, Hoechst nuclei count, 48 h
# [3] = viability rescue of complex I mutant cybrids, primary screen, cell-based, galactose medium, ATP luminescence (AID 1645843;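 active = z-score of at least 1.8 in each of two replicates, scored against plate mean and spread of sample wells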;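 also: positive z means more ATP and so rescue of galactose-driven cybrid death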); conditions: complex I mutant cybrid cells, 72 h, stronger effect = higher value
# [4] = growth inhibition of DIPG glioma cells, dose response, cell-based, JHH-DIPG-1, MIPE4.0, CellTiter-Glo, qHTS (AID 1347062; cut-off not given, nearly all actives have AC50 up to about 27 µM); conditions: JHH-DIPG-1 viability, CellTiter-Glo ATP luminescence
# [5] = growth inhibition of DIPG glioma cells, dose response, cell-based, SU-DIPG-IV, MIPE4.0, CellTiter-Glo, qHTS (AID 1347063; cut-off not given, nearly all actives have AC50 up to about 30 µM;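 also: compound exposure lasted 48 hours before the viability readout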); conditions: SU-DIPG-IV viability, CellTiter-Glo ATP luminescence
# [6] = SU-DIPG-VI glioma cell viability, MIPE4.0 library, CellTiter-Glo luminescence, qHTS (AID 1347066; cut-off not given, nearly all actives have AC50 up to about 30 µM;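 also: cells exposed to compound for 48 hours before readout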); conditions: CellTiter-Glo ATP luminescence
# [7] = circadian clock period modulators, cell-based, LOPAC library, luminescence reporter (AID 2774); conditions: circadian reporter cells, at 7 µM, actives lie on both sides;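 also: values are relative to mean of DMSO wells on each plate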
# [8] = test system: Hepatitis C virus NS3 helicase; test: HCV NS3 helicase inhibitors, primary screen, biochemical, fluorescence polarization, LOPAC1280 library (AID 687035; in the data active = inhibition above about 37%); conditions: Purified HCV NS3 helicase, Cy5-dT15 ssDNA binding fluorescence polarization; stronger effect = higher value; concentration not given here
# [9] = Cy5 fluorescence quenching or enhancement artefacts, artefact control for HCV NS3 helicase inhibitor project, biochemical, LOPAC1280 (AID 687037); conditions: Cy5-DNA-NS3h complex fluorescence interference counterscreen
# [10] = test system: Aerobactin synthetase IucA (Klebsiella pneumoniae, hypervirulent); test: IucA enzyme inhibition, biochemical, LOPAC library, absorbance readout (AID 1346212); conditions: IucA enzyme assay, absorbance (OD) readout; stronger effect = lower value;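 tested at 8 µM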;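 also: 100% = no compound wells and 0% = no enzyme wells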
# [11] = phospholipid biosynthesis inhibitors in animal cells, primary screen, cell-based, LOPAC library, screen 4 (AID 1347384); conditions: phospholipid biosynthesis inhibition screen, at 10 µM
# [12] = hESC survival regulators, cell-based (AID 493140); conditions: human embryonic stem cell survival screen; stronger effect = higher value;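 also: cells exposed to compounds for four days before counting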
# [13] = liver-stage malaria parasite growth inhibition, primary screen, cell-based, HepG2, luciferase luminescence, HepG2 viability (AID 624349; in the data active = parasite load remaining mostly below about 12%, no sharp cut-off; inactive = mostly above about 10%;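 also: 100% = mean of DMSO negative control wells on the same plate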); conditions: P. berghei liver stage in HepG2, luciferase luminescence, concentration not given here; parasite load remaining: stronger effect = lower value; viability: measured here: HepG2 viability without parasites
# [14] = survival rescue of mitochondrial mutant cells in low glucose, primary screen, MELAS cybrids, Rieske KO mouse fibroblasts, CellTiter-Glo (AID 1508586;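 active = mean z-score across replicates of 1.96 or higher in either the MELAS or the Rieske mutant cell line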;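 also: z relative to plate mean and SD of compound and empty wells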)
# [15] = target: ATP-dependent translocase ABCB1 (Homo sapiens) (UniProt P08183); test: MDR1 (ABCB1) efflux transporter inhibition, cell-based (AID 377; in the data active = fluorescence slope change above about 50%); conditions: MDR1-expressing cells, fluorescent substrate accumulation slope; stronger effect = higher value; concentration not given here
# [16] = inhibitors of Cryptococcus chitosan production, flow cytometry, Cibacron Brilliant Red staining (AID 1347148); conditions: Cryptococcus neoformans chitosan, stronger effect = lower value; at 10 µM unless noted;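 also: compound exposure lasted three days at 37 degrees C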
# [17] = stronger effect = lower value, cell number ratio, induced over uninduced
# [18] = measured here: relative caspase fold change +Dox/-Dox
# [19] = measured here: total cells with miR-34 induction, stronger effect = lower value
# [20] = measured here: total cells without miR-34 induction
# [21] = MELAS cybrid survival, CellTiter-Glo 48 h, stronger effect = higher value
# [22] = Rieske KO mouse fibroblast survival, CellTiter-Glo 72 h
# ATP-dependent translocase ABCB1 (Homo sapiens), sequence (P08183 whole entry, looked up): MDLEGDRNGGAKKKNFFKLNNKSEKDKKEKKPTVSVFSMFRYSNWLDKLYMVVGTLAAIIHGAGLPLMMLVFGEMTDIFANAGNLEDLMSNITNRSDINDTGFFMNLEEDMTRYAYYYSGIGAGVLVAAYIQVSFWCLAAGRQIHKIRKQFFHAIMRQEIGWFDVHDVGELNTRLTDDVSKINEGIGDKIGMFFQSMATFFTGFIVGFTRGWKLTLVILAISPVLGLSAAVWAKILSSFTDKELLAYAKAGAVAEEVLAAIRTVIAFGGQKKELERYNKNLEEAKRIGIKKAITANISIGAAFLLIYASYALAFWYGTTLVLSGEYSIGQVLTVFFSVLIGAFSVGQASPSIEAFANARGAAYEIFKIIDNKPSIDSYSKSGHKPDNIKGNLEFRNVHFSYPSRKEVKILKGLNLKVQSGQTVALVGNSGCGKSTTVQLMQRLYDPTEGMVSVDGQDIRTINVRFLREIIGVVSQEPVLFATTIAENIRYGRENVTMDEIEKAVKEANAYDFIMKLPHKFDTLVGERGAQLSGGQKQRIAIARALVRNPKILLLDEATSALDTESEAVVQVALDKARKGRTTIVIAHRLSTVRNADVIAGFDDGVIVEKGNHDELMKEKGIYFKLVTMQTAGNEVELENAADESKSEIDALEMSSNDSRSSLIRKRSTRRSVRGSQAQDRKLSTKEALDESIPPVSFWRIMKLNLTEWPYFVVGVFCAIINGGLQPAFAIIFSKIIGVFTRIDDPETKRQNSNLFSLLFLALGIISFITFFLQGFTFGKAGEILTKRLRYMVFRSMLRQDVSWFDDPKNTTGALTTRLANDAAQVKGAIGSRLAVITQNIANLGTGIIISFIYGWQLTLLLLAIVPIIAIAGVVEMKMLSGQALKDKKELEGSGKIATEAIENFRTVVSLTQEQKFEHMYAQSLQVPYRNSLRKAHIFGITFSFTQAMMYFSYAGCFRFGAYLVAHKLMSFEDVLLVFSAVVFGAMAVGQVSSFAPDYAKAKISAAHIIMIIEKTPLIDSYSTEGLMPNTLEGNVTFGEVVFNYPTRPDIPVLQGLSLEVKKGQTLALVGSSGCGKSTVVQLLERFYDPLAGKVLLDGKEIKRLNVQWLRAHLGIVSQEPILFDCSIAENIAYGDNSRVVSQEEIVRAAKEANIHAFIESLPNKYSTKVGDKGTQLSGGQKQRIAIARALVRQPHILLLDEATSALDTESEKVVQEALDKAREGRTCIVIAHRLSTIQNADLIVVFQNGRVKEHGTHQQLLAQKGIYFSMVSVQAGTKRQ
smiles,measurement,setting,value
CCOC(=O)c1ncn2c1CN(C)C(=O)c1cc(N=[N+]=[N-])ccc1-2,remaining activity,[1],97.3% (inactive)
same,fold change,[2]; [17],0.891 (inactive)
same,fold change,[2]; [18],1.09
same,cell count,[2]; [19],7930
same,cell count,[2]; [20],8900
same,z-score,[3],0.06 (inactive)
CC1=C(O)C(=O)[C@@H]2O[C@@H]2C1=O,remaining activity,[1],113% (inactive)
same,fold change,[2]; [17],0.983 (inactive)
same,fold change,[2]; [18],1
same,cell count,[2]; [19],7990
same,cell count,[2]; [20],8130
same,z-score,[3],0.005 (inactive)
CC(=O)N(C)c1cccc(-c2ccnc3c(C(=O)c4cccs4)cnn23)c1,remaining activity,[1],110% (inactive)
same,outcome,[4],inactive
same,outcome,[5],inactive
same,outcome,[6],inactive
same,fold change,[2]; stronger effect = lower value,0.919 (inactive)
same,fold change,[2]; [18],1.18
same,cell count,[2]; [19],6530
same,cell count,[2]; [20],7110
same,z-score,[3],2.35 (active)
C[N+]1(C)CCC(OC(=O)C(c2ccccc2)c2ccccc2)CC1,period change,[7],0.03 h (inactive)
same,inhibition,[8],-2% (inactive)
same,fluorescence ratio (interference),[9],1.1 (inactive)
same,remaining activity,[1],93.9% (inactive)
same,remaining activity,[10],107% (inactive)
same,fold change,[2]; stronger effect = lower value,0.984 (inactive) and 0.955 (inactive)
same,fold change,[2]; [18],1.12 and 0.994
same,cell count,[2]; [19],9760 and 8710
same,cell count,[2]; [20],9910 and 9120
same,z-score,[3],0.275 (inactive) and 1.67 (inactive)
O=c1ccc2[nH]cc(C3=CCNCC3)c2[nH]1,remaining activity,[1],123% (inactive)
same,fold change,[2]; stronger effect = lower value,0.986 (inactive)
same,fold change,[2]; [17],0.934 (inactive)
same,fold change,[2]; [18],2.8 and 0.965
same,cell count,[2]; [19],10100 and 7840
same,cell count,[2]; [20],10200 and 8390
same,outcome,[11],inactive
same,z-score,[3],0.725 (inactive) and 0.015 (inactive)
C[C@@]12N[C@@H](Cc3ccccc31)c1ccccc12,survival,[12],4.17 (inactive)
same,parasite load remaining,[13],76.1% (inactive)
same,viability,[13],94%
same,remaining activity,[1],98.4% (inactive)
same,fold change,[2]; stronger effect = lower value,0.9 (inactive) and 1.01 (inactive) and 0.896 (inactive)
same,fold change,[2]; [18],1.15 and 0.684 and 0.656
same,cell count,[2]; [19],9800 and 8290 and 9030
same,cell count,[2]; [20],10900 and 8240 and 10100
same,z-score,[14]; [21],-0.404 (inactive) and 0.719 (inactive)
same,z-score,[14]; [22],-0.00785 and -0.0901
same,z-score,[3],0.79 (inactive)
CC(C)[C@@]1(NC(=O)[C@@H]2C[C@@H]3c4cccc5[nH]cc(c45)C[C@H]3N(C)C2)O[C@@]2(O)[C@@H]3CCCN3C(=O)[C@H](Cc3ccccc3)N2C1=O,fluorescence slope change,[15],195% (active)
same,period change,[7],0.005 h (inactive)
same,survival,[12],11.8 (inactive)
same,parasite load remaining,[13],54.5% (inactive) and 64.8% (inactive) and 17.1% (inactive)
same,viability,[13],93% and 73.6% and 61.5%
same,remaining activity,[1],88.2% (inactive)
same,remaining activity,[10],120% (inactive)
same,fold change,[2]; stronger effect = lower value,0.784 (inactive) and 0.954 (inactive) and 0.887 (inactive)
same,fold change,[2]; [18],1.05 and 0.961 and 0.856
same,cell count,[2]; [19],6690 and 7710 and 8510
same,cell count,[2]; [20],8530 and 8070 and 9590
same,z-score,[14]; [21],-0.553 (inactive)
same,z-score,[14]; [22],0.653
same,z-score,[3],-0.045 (inactive) and 0.13 (inactive)
O=C1C2CCN(CC2)C1(CO)CO,remaining activity,[1],120% (inactive)
same,fold change,[2]; stronger effect = lower value,1.16 (inactive) and 0.936 (inactive) and 0.92 (inactive)
same,fold change,[2]; [18],1.5 and 1.74 and 0.604
same,cell count,[2]; [19],4350 and 5660 and 9650
same,cell count,[2]; [20],3770 and 6050 and 10500
same,fold fluorescence,[16],9.13 [at 269.9 µM] (inactive)
same,z-score,[3],-0.76 (inactive)
Cc1[nH]cnc1CCN,remaining activity,[1],109% (inactive)
same,fold change,[2]; [17],0.956 (inactive)
same,fold change,[2]; [18],1.94
same,cell count,[2]; [19],10000
same,cell count,[2]; [20],10500
same,z-score,[3],0.125 (inactive)
NC(C(=O)O)c1cc(=O)[nH]o1 (configuration not stated),period change,[7],0.025 h (inactive)
same,inhibition,[8],-1% (inactive)
same,fluorescence ratio (interference),[9],0.9 (inactive)
same,remaining activity,[1],105% (inactive)
same,fold change,[2]; stronger effect = lower value,1.08 (inactive) and 0.946 (inactive)
same,fold change,[2]; [18],1.44 and 1.4
same,cell count,[2]; [19],10500 and 9700
same,cell count,[2]; [20],9770 and 10300
same,outcome,[11],inactive
same,z-score,[3],0.635 (inactive) and 0.185 (inactive)
N#Cc1ccc(N2CCN(C(=O)COc3ccc4[nH]cc(CCN)c4c3)CC2)cc1,remaining activity,[1],112% (inactive)
same,fold change,[2]; [17],0.857 (inactive)
same,fold change,[2]; [18],1.69
same,cell count,[2]; [19],8510
same,cell count,[2]; [20],9930
same,outcome,[11],inactive
same,z-score,[3],0.16 (inactive)
CN1c2ccccc2C(NCCCCCCC(=O)O)c2ccc(Cl)cc2S1(=O)=O (configuration not stated),remaining activity,[1],117% (inactive)
same,fold change,[2]; stronger effect = lower value,0.955 (inactive) and 0.9 (inactive)
same,fold change,[2]; [18],0.36 and 0.634
same,cell count,[2]; [19],7100 and 7840
same,cell count,[2]; [20],7430 and 8710
same,z-score,[14]; [21],-0.117 (inactive)
same,z-score,[14]; [22],0.00377
same,z-score,[3],0.255 (inactive)
CCCN(CCC)C1CCc2ccc(O)cc2C1 (configuration not stated),period change,[7],0.255 h (inactive)
same,inhibition,[8],-4% (inactive)
same,fluorescence ratio (interference),[9],1 (inactive)
same,remaining activity,[1],121% (inactive)
same,fold change,[2]; stronger effect = lower value,0.974 (inactive) and 1.05 (inactive)
same,fold change,[2]; [18],0.963 and 0.686
same,cell count,[2]; [19],10200 and 7960
same,cell count,[2]; [20],10500 and 7600
same,outcome,[11],inactive
same,z-score,[3],-0.285 (inactive) and -0.13 (inactive)
